Compound activity: PubChem BioAssay, National Center for Advancing Translational Sciences (NCATS)
HT1080NT lethal: kills 2HG-producing HT-1080-NT fibrosarcoma cells; HT-1080-NT fibrosarcoma viability, CellTiter-Glo ATP luminescence, 48 h; Potency, µM (highest dose often 46.1 µM), for inactives: at the highest dose activity, negative = less viability, actives largely listed as cytotoxic; 1.6% of 360,000 active; AID 686970;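 note: NT is the 2HG producing partner of a matched IDH1 knockdown line; 0% = DMSO-treated cells and -100% = media-only wells without cells; nearly all actives have a fitted effect of over 55% in size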
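Compounds were tested in concentration-response format on HT-1080-NT cells for 48 hours at 37 degrees C. Cell viability came from CellTiter-Glo luminescence; curves were classified by r2, response magnitude and activity.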
KB-3-1 cytotox: KB-3-1 parental cell cytotoxicity | 1.4% of 400,000 active | KB-3-1 viability, CellTiter-Glo ATP luminescence, 72 h | Potency, µM (doses to about 46.1 µM), hits mostly cytotoxic; note: % is set by controls: 0 for no effect and ±100 for the full control effect; nearly all actives have a fitted effect of over 60% in size
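Cells are dispensed, compounds pinned in, plates held at 37 °C for 72 h, then CellTiter-Glo is added and luminescence read after 10 minutes. Cell line: parental KB-3-1 in phenol-red-free DMEM, 10% FBS.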
KB-V1 cytotox: kills drug-selected multidrug resistant KB-V1 cells. KB-V1 MDR cells viability, CellTiter-Glo, 72 h. Potency, µM (series often up to 46.1 µM), hits mostly cytotoxic. 3.4% of 400,000 active; note: % is set by controls: 0 for no effect and ±100 for the full control effect; nearly all actives have a fitted effect of over 60% in size
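Following 72 h at 37 degrees C with compound, KB-V1 cell viability was read by CellTiter-Glo luminescence, medium being phenol-red-free DMEM plus 10% FBS; concentration-response parameters came from normalized, curve-fitted qHTS data.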
HT1080 IDH1KD tx: toxicity to HT-1080 IDH1 knockdown cells (counter line). HT-1080 IDH1 knockdown viability, ATP luminescence, 48 h. Potency, µM (doses to about 46.1 µM), without a hit: at the top dose activity, negative = toxicity, most hits filed as cytotoxic. 2% of 360,000 active;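 note: 0% = DMSO wells and -100% = cell-free medium wells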
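% activity derives from luminescence (CellTiter-Glo), normalised to DMSO and no-cell wells. HT-1080-IDH1KD cells, 750/well, had 48 h compound exposure at 37 °C.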
ATXN viability: cell viability loss in ATXN counter-screen | S2 cells (HEK-293 line with an ATXN2-luciferase reporter) viability, CellTiter-Fluor protease fluorescence, 24 h | Potency, µM (titrated, usually from 56.7 µM), most hits filed as cytotoxic | 0.49% of 400,000 active; note: nearly all actives have a fitted effect of over 40% in size
ATXN2 expr inh: ATXN2 expression inhibition. Potency, µM (series often up to 57 µM), for the others: at the highest dose activity change, negative = inhibition, actives largely listed as inhibitors. 0.72% of 360,000 active. HEK-293 ATXN2-luciferase reporter, luminescence, 24 h; note: % is set by controls: 0 for no effect and ±100 for the full control effect; nearly all actives have a fitted effect of over 55% in size
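qHTS (up to 57 uM final) was run with 24 h compound exposure of reporter cells at 37 °C. Each well was multiplexed: SteadyGlo luminescence measured ATXN2-luciferase expression after a fluorogenic Gly-Phe-AFC viability readout (25 uM final).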
* hit, by the source's call; i = inactive; ? = inconclusive; nt = no result given; ! = a repeat was not active; [ ] = another dose, or the depositor's remark. Rows were chosen to be rich in hits. Some 6.2% of all compounds tested hit in one or more screens of this group. Calls come from the whole dose curve; as a rule, active = well fitted curve in the direction sought with a large enough effect; inconclusive = small, poorly fitted or top-dose-only effect, or another doubt; inactive = no such curve, though single readings can be large; an effect the other way counts as inactive or inconclusive. Potency is the fitted concentration of half-maximal effect.

SMILES	HT1080NT lethal	KB-3-1 cytotox	KB-V1 cytotox	HT1080 IDH1KD tx	ATXN viability	ATXN2 expr inh
CCO[C@@H]1OC(C(=O)NCc2nc3ccccc3[nH]2)=C[C@H](C(C)(C)C)[C@H]1CCCO	3.3µM*	1.3µM*	i	3.3µM*	?	4%
CC12CCC(=O)C=C1CCC1C2CCC2(C)C(C(=O)CO)CC(O)C12 (centres undefined)	7%	i	i	27%	i	3%
Cc1cc(C)cc(C(=O)NCCn2cc(C(=O)N3CCSCC3)nn2)c1	nt	nt	nt	nt	i	nt
COc1ccc(NC(=O)c2nnn(CC(=O)Nc3cc(C)cc(C)c3)c2N)c(OC)c1	nt	i	i	nt	i	-16%
CCOc1ccc(NC(=O)Cn2cc(S(=O)(=O)NC)c(S(=O)(=O)NC)c2)cc1	nt	i	i	nt	nt	nt
COc1ccc2c(c1)-c1nc(-n3ncc(C(=O)NCc4cccc(C)n4)c3C3CC3)ncc1CC2	nt	nt	nt	nt	i	nt
CCOCCCNC(=O)c1cc(Sc2ccc(F)cc2)nc2ccccc12	-2%	i	21µM*	-14%	i	1%
CSc1cc2c(s1)c1cnn(Cc3cccc(N)c3)c(=O)c1n2C	nt	i	i	nt	nt	nt
c1ccc(Cn2c(CNc3nc4ccccc4n3CCN3CCOCC3)nc3ccccc32)cc1	?	i	8.2µM*	?	i	-5%
Brc1ccc(CSc2ccc3nnc(-c4ccccn4)n3n2)cc1	-22%	i	15µM*	-26%	i	-5%
CCc1nnc(N/N=C\c2ccc(OC(C)=O)c(OC)c2)n1N	?	i	i	18µM*	i	-15%
COc1cc2nc(NCCC(C)C)n3nc(-c4ccccc4)nc3c2cc1OC	nt	i	i	nt	i	-4%
COc1cccc(-c2ccnc(-n3ncc(C(=O)NCc4cccnc4)c3C3CC3)n2)c1	nt	nt	nt	nt	i	nt
COc1ccc(C)cc1NC(=O)C(Sc1nnc2ccccn12)c1ccccc1 (centres undefined)	-3%	i	3.3µM*	-6%	i	8%
CCNC(=O)NCc1cccc(Cl)c1	nt	nt	nt	nt	i	3%
Cc1ccnc2ccc3ccccc3c12	nt	8.2µM*	i	nt	nt	nt
O=C(Nc1cc(Sc2ccccn2)cc([N+](=O)[O-])c1)c1cccc(F)c1	-25%	13µM*	13µM*	?	?	-10%
CCN(CC)c1ccc(/C=N/NC(=O)c2cnccn2)cc1	5.2µM*	?	i	3.7µM*	i	22%[11.3 µM]
Cc1cc(C)cc(C(=O)NCCc2sc(-c3ccc(F)cc3)nc2C)c1	nt	i	?	nt	i	-17%
CCCn1c(NC(=S)Nc2ccccc2)nc2ccccc21	-5%	?	16µM*	-6%	i	-4%
CC(C)N1C[C@@H](Sc2ccccn2)C[C@H]1C(=O)Nc1ccc2c(c1)Nc1ccccc1CC2	nt	nt	nt	nt	i	nt
CCOc1ccc(NC(=O)CN(C)C(=O)c2csc3c2CCCC3)cc1OCC	-2%	i	15µM*	-1%	i	-4%
CC(C)c1ccc(C(=O)NCCCN2CCOCC2)cc1	19%	i	i	8%	i	23%
COc1cc(/C=N/NC(=O)COc2ccc(Cl)cc2)ccc1OS(=O)(=O)c1ccc(C)cc1	?	i	16µM*	?	i	-8%
COc1cc(C(=O)N/N=C(\c2ccccc2)c2ccccn2)cc(OC)c1OC	?	?	i	?	i	2.5µM*
SMILES	HT1080NT lethal	KB-3-1 cytotox	KB-V1 cytotox	HT1080 IDH1KD tx	ATXN viability	ATXN2 expr inh
CN(C)c1ccc(C(CN)c2c[nH]c3ccccc23)cc1 (centres undefined)	-23%	i	i	-10%	i	-3%
COc1ccc(NC(=O)C2CCCCN2S(=O)(=O)c2ccc(F)cc2)cc1 (centres undefined)	3%	i	i	?	i	-9%
CCc1c(-c2ccc(OC)cc2)ncn1Cc1cccc(-c2ccccc2)c1	?	?	16µM*	?	nt	nt
Cc1c(C(=O)Nc2cccc(Cl)c2)oc2ccc(S(=O)(=O)N3CCCCCC3)cc12	nt	i	i	nt	i	-6%
O=c1[nH]c(CCC2CCCC2)nc2ccccc12	0%	i	16µM*	0%	i	11%
CN(C)CCN(C(=O)c1ccc2ccccc2c1)c1nc2cc3c(cc2s1)OCCO3	-4%	i	i	-4%	i	15%
O=C(Cn1ccc2cc(S(=O)(=O)N3CCCCC3)ccc21)NCCc1ccc(Cl)cc1	nt	i	i	nt	?	0%
Cc1cc(NC(=O)CSc2nccn2-c2cccc(F)c2)no1	13%	i	16µM*	8%	i	-3%
Cc1ccc(NC(=O)Cn2cccc2)cc1Cl	-7%	i	18µM*	-16%	i	-3%
CC(C)CCn1cnc2c(sc3nc4c(cc32)CSC(C)(C)C4)c1=O	9%	i	?	3%	i	118%
C[C@H](CO)N1C[C@H](C)[C@H](CN(C)C(=O)c2ccc(N3CCN(C)CC3)cc2)OCc2cnnn2CCCC1=O	18%	i	i	11%	?	9%
COc1ccc(CNC(=O)C[C@H]2C(=O)N(Cc3ccc(OC)cc3)C[C@@H]2Cc2ccccc2)cc1	0%	i	13µM*!	0%	?	?
CC(C)(C)OC(=O)N1C(=O)[C@](OC(=O)c2ccccc2)(c2ccccc2)c2cccc(F)c21	-24%	i	?	?	?	-26%
Clc1cccc(CNc2ccn3nc(-c4ccc(OCCN5CCOCC5)cc4)cc3n2)c1	16µM*	?	?	?	nt	?
CN(C)CCn1c(=N)n(CC(O)c2ccc(Cl)c(Cl)c2)c2ccccc21 (centres undefined)	23µM*	?	i	?	?	-22%
COc1ccc(-c2cn3nc(SCC(=O)Nc4ccccc4F)ccc3n2)cc1	nt	i	i	nt	i	11%
CC1Cc2nc(SCC(=O)Nc3ccc(F)cc3)n(C)c(=O)c2S1 (centres undefined)	0%	i	4.1µM*	11%	i	15%
Cc1ccnc(NC(=S)NC(=O)/C=C/c2ccco2)c1	?	10µM*	8.2µM*	?	i	27%
